Source: PubChem BioAssay (National Center for Advancing Translational Sciences (NCATS))
Only some compounds are listed: those with a hit (about 12% of all), similar ones and a draw of the others.
G9a inh = G9a (human) methyltransferase inhibition. G9a H3K9 monomethylation, AlphaScreen, 2 h. Potency, µM (highest dose often 102 µM), without a hit: top-dose activity, negative = inhibition, hits mostly inhibitors. 350,000 tested, 8.8% active. AID 504332; note: % is set by controls: 0 for no effect and ±100 for the full control effect; nearly all actives have a fitted effect of over 75% in size
Target sequence (Q96KQ7 913-1193 limits assumed): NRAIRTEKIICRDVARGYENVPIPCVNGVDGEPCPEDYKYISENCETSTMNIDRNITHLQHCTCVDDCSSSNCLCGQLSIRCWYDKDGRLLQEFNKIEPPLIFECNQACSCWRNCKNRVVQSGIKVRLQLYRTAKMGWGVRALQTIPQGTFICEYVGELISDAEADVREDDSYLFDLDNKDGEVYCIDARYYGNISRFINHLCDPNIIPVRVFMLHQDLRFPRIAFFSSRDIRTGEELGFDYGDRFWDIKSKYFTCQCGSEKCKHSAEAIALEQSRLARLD
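Compounds were preincubated with 20 nM G9a for 15 min, after which biotinylated H3K9 peptide (500 nM) and SAM (20 uM) started a 2 h room-temperature reaction. Monomethylated product was quantified by antibody-based AlphaScreen chemiluminescence.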
JMJD2A Tudor inh = JMJD2A Tudor domain (human) inhibition. 390,000 tested, 4.4% active. O75164. AID 504339. AlphaScreen JMJD2A-Tudor / H3K4me3 peptide binding. Potency, µM (highest dose often 114 µM), without a hit: at the highest dose activity change, negative = inhibition, hits mostly inhibitors; note: % is set by controls: 0 for no effect and ±100 for the full control effect; nearly all actives have a fitted effect of over 50% in size
HP1b binding inh = inhibitors of HP1-beta chromodomain binding to methylated histone tails; P83916; AlphaScreen HP1-beta / biotin-H3K9me3 peptide binding; 390,000 tested, 0.56% active; Potency, µM (titrated, usually from 114 µM), for inactives: at the highest dose activity change, negative = inhibition, most hits filed as inhibitors; AID 540317; note: nearly all actives have a fitted effect of over 70% in size
Target sequence (P83916 whole entry, looked up): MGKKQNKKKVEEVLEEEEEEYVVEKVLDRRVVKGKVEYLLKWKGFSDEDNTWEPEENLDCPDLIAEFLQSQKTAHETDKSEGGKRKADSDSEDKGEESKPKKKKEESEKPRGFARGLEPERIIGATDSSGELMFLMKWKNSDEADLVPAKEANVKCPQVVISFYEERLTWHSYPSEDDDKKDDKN
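Compound inhibition of the preformed complex between 50 nM HP1-beta and 50 nM biotinylated H3K9me3 peptide was read by AlphaScreen. Buffer was PBS pH 7.4 with 0.01% Tween-20. Incubations ran 30 min at room temperature, with 10 ug/mL donor/acceptor beads.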
Sfp inh = Sfp phosphopantetheinyl transferase inhibition; Potency, µM, without a hit: largest response in the series, negative = inhibition, hits mostly inhibitors; 310,000 tested, 3.5% active; Biochemical Sfp PPTase activity, qHTS; AID 1490; Q9F4F7;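 note: the enzyme is Sfp with the accession as filed and its product quenches rhodamine fluorescence; 0% = enzyme reaction without inhibitor and -100% = no enzyme wells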
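Fluorescence-quenching assay with 15 nM Sfp, 5 uM rhodamine-CoA and 12.5 uM BHQ-2-labelled ybbR peptide in pH 7.6 Hepes/MgCl2 buffer. Enzyme was pre-incubated with compound for 15 min at room temperature. Rate was taken from the 30-min fluorescence change (525/598 nm).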
BAZ2B inh = BAZ2B (human) inhibition; Q9UIF8; AlphaScreen BAZ2B-H3K14Ac peptide displacement; 360,000 tested, 4.4% active; Potency, µM (highest dose often 114 µM), for inactives: at the top dose activity change, negative = inhibition, actives largely listed as inhibitors; note: % is set by controls: 0 for no effect and ±100 for the full control effect; nearly all actives have a fitted effect of over 60% in size
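AlphaScreen displacement of biotin-H3(5-23)K14Ac peptide (50 nM final) from BAZ2B (50 nM final) in PBS pH 7.4, 0.01% Tween-20; complex preformed 30 min RT, then compounds (top 110 uM) 30 min RT, beads 20 min dark.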
Active calls of the source: *; ? = inconclusive; nt = not tested or not shown; [ ] = dose if it differs, or a comment. Calls come from the whole dose curve; as a rule, active = well fitted curve in the direction sought with a large enough effect; inconclusive = small, poorly fitted or top-dose-only effect, or another doubt; inactive = no such curve, though single readings can be large; an effect the other way counts as inactive or inconclusive. Potency is the fitted concentration of half-maximal effect.

SMILES | G9a inh | JMJD2A Tudor inh | HP1b binding inh | Sfp inh | BAZ2B inh
CC(/C=C/c1ccco1)=N/NC(=O)c1ccccc1Cl | ? | -33% | 26% | 35µM* | -8%
COc1ccccc1CNC(=O)CSc1nc2nc(C)c(Cc3ccccc3C)c(C)n2n1 | 10%[59 µM] | -15% | 52% | nt | 9%
Cc1ccc2[nH]c(C)c(CCNC(=O)C3CCCCC3C(=O)OCC(F)(F)F)c2c1 (stereo unspecified) | -43%[59 µM] | 71µM* | -21% | -5% | ?
N#Cc1ccc(N/N=C/c2ccccc2)c([N+](=O)[O-])c1 | -11% | -8% | -4% | 20% | -12%
CCCCc1nc2sc3c(SCCN(C)C)ncnc3c2c2c1CCC2 | ? | 50µM* | -22% | ? | -27%
CCN(CC)c1nc(N)c2c(N)n(-c3ccccc3C)c(=S)c(C#N)c2c1C#N | -49%[2.33 µM] | 40µM* | ? | ? | -31%
COc1ccc(S(=O)(=O)Nc2ccc(C)c(C)c2)cc1 | nt | -20% | nt | nt | nt
CCc1nn2c(=O)cc(COc3ccc(/C=C4\C(=N)N5N=C(C)SC5=NC4=O)cc3)nc2s1 | -13%[59 µM] | 56µM* | 15% | 4% | 50µM*
Cc1c(N=NC2=C(O)CC(C)(C)CC2=O)c(=O)n(-c2ccccc2)n1C | -12%[12.7 µM] | 50µM* | ? | 40µM* | 35µM*
Cc1nc2c3c(sc2c(=O)[nH]1)NC(=O)CC3c1ccccc1Cl (stereo unspecified) | nt | -20% | 3%[57 µM] | 1% | -9%
c1ccc(-c2ccc(SCc3cccnc3)nn2)nc1 | 11% | ? | 13% | -19% | 3.2µM*
COc1cc(NC(=O)c2ccc3c(c2)S(=O)(=O)N=C2CCCCCN23)cc(OC)c1 | 50µM* | -20% | -4% | nt | 11%
CCCCCn1cc2c(c1-c1ccc(Br)cc1)c(=O)n(C)c(=O)n2C | -3%[59 µM] | -12% | 43% | nt | -11%
CN1CCN(CCC(=O)N2c3ccccc3Sc3ccc(Cl)cc32)CC1 | ? | ? | -4% | 89µM* | 79µM*
CC(C)OCCCNC(=S)Nc1ccc(S(N)(=O)=O)cc1 | 10µM* | 89µM* | 32µM* | 2.2µM* | -1%
O=C(O)c1ccc(N2CC3CC(C2)c2cccc(=O)n2C3)c(NC(=S)Nc2ccc(Cl)cc2Cl)c1 (stereo unspecified) | 10µM* | -30% | ? | 50µM* | 1%
CC1CN(c2ncnc3c2oc2ccccc23)CC(C)O1 (stereo unspecified) | 50µM* | -24% | 54% | 4% | ?
Cc1ccc(CSC2=NC(C)(C)Nc3ccccc32)c(C)c1 | 89%[59 µM] | 94% | 224% | nt | 75%[57.1 µM]
Clc1ccc(-c2csc(NNC3=NCCCCC3)n2)cc1 | 5%[2.33 µM] | ? | -26% | 56µM* | -7%[57.1 µM]
CCCOc1cccc(CN2CCCCC2c2cccnc2)c1 (stereo unspecified) | 45µM* | ? | 36% | 26% | ?
CC(C)CN(C(=O)CSc1n[nH]c(-c2cccs2)n1)C1CCS(=O)(=O)C1 (stereo unspecified) | ? | -3% | 53% | nt | 10%
Cc1ccc(CNC(=O)c2cnc3c(-c4ccc(F)cc4)c(C)nn3c2C)o1 | 10%[59 µM] | -4% | 55% | nt | 2%
O=C(NCc1ccncc1)C(=O)N/N=C/c1cccnc1 | nt | 10% | 18% | -5% | -6%
Cc1cccc(-c2nc3c4ccccc4nc(NCCc4ccccc4)n3n2)c1 | 81%[59 µM] | 56% | 102% | nt | 27%
O=C(Nc1ccc(F)c([N+](=O)[O-])c1)C(=O)c1c(O)[nH]c2ccccc12 | 28µM* | -35% | 11% | 20µM* | ?
SMILES | G9a inh | JMJD2A Tudor inh | HP1b binding inh | Sfp inh | BAZ2B inh
COc1ccc(NC(=O)C(=O)NNC(=O)COc2ccc(Cl)cc2)c(OC)c1 | 37% | -9% | 46% | 29% | -2%
CCCCCn1c(=S)[nH]c2ncccc2c1=O | 20%[2.33 µM] | -6% | 39% | 17% | 10%
O=C(O)CN1C(=O)/C(=C\c2cccc(OCc3ccc(Cl)cc3Cl)c2)SC1=S | nt | 50µM* | ? | 79µM* | 79µM*
COc1ccc(-c2sc3cc(OC)c(OC)cc3c2C#CC2(O)CCCCC2)cc1 | -33%[0.501 µM] | -26% | 20% | nt | 79µM*
CCOC(=O)c1ccc(NC(=S)N(CCCN2CCN(CC)CC2)Cc2ccco2)cc1 | -40% | -29% | -3% | -1% | -13%
CCOc1ccc(S(=O)(=O)N2CCN(CN3C(=O)CC4(CCCC4)C3=O)CC2)cc1 | -6%[2.33 µM] | -20% | 27% | nt | 1%
CC1CCN(CC(=O)Nc2ccc(S(=O)(=O)NC3CC3)cc2)CC1 | 14µM* | 20µM* | ? | 12% | 50µM*
CCOC(=O)c1ccccc1OC(=O)CS(=O)c1ccccc1[N+](=O)[O-] (stereo unspecified) | 40µM* | -13% | 39% | 1% | -35%
O=C(NC(=S)NNC(=O)c1ccco1)c1ccc(Br)cc1 | 22µM* | 2% | 6% | -7% | -3%[57.1 µM]
COc1ccc(C(=O)N2CCC3(CCN(C(=O)Nc4cccc(F)c4)CC3)CC2)cc1 | 0%[12.7 µM] | nt | nt | 0% | nt
CC(=O)N[C@H](C(=O)O)C(C)(C)SN=O | 7%[12.7 µM] | nt | nt | nt | nt
CN(C(=O)C1=CC(c2ccc3c(c2)OCO3)=NS(=O)(=O)N1C)c1ccccc1 | ? | -10% | 48% | nt | 0%
COc1ccc(N2C(=O)CC(Sc3nc4ccccc4s3)C2=O)cc1 (stereo unspecified) | 25µM* | -3% | 41% | 7% | -21%
CC#CCN1C(=O)N[C@@H](c2ccccc2)C(C(=O)OC)=C1C | nt | ? | 13% | 12% | nt
Cc1cc(C)cc(N=Cc2c(O)c3ccccc3oc2=O)c1 | 10% | -17% | 34% | 19% | -4%
Cc1ccc(Cl)c2c1NC(=O)C2(O)CC(=O)c1ccc(F)cc1 (stereo unspecified) | -12%[59 µM] | -14% | 9% | 4% | 2%
N#Cc1nc(NC2CCCC2)c2ncn(-c3cc(F)cc(F)c3)c2n1 | nt | 8% | nt | nt | nt
CC1=C(C(=O)OC2CCCC2)C(c2ccccc2C(F)(F)F)CC(=O)N1 (stereo unspecified) | -5%[59 µM] | -5% | 32% | nt | 0%
COc1cc(/C=N/NC(=O)c2ccc(CN3C(=O)c4cccc5cccc3c45)cc2)cc(OC)c1O | -30%[12.7 µM] | 21% | 36% | ? | -2%
C=CCN1c2ccccc2[C@]23C[C@@H](C(=O)OC)N(S(=O)(=O)c4c(C)noc4C)C2=NC(C(=O)OC)=C(C(=O)OC)[C@H]13 | nt | nt | nt | 17% | nt
COc1cccc(NC(=O)CCC(=O)N2Cc3ccccc3Oc3ncccc32)c1 | -11%[59 µM] | -13% | 32% | nt | 8%[57.1 µM]
CCOc1cc(C(=O)NCc2ccc(C)cc2)ccc1OCC(=O)N1CCOCC1 | 9% | 2% | 12% | 11% | nt
O=C(NNS(=O)(=O)c1ccc(F)cc1)c1ccccc1O | 32µM* | 2% | 24% | 11% | ?
COc1cc(OC)c(NC(=O)c2ccc(-n3cnc4cccnc43)cc2)cc1Cl | -28%[59 µM] | -19% | 1% | nt | -11%
CCc1ccc(NCc2cc3cc4c(cc3n(CC(=O)Nc3ccccc3OC)c2=O)OCCO4)cc1 | ? | ? | -19% | nt | -36%
Cc1c(-n2c(=S)[nH]c3ccccc3c2=O)c(=O)n(-c2ccccc2)n1C | ? | 20µM* | 19% | -1% | -5%
